Results with a measured potency or affinity are listed apart.
Legend:
Staphylococcus aureus = details: Concentration 20 uM; ASSAY_TEST Inhibition of Bacterial Growth; detection method Absorption (OD600); MEDIA CAMHB; plate type 384well; NBS; CORNING #3640; time 18 hr
Escherichia coli = details: Concentration 20 uM; ASSAY_TEST Inhibition of Bacterial Growth; detection method Absorption (OD600); MEDIA CAMHB; plate type 384well; NBS; CORNING #3640; time 18 hr

Structure (SMILES)	Inhibition (Staphylococcus aureus) [%]	Inhibition (Escherichia coli) [%]
Cc1cc(Nc2ccncc2)n2nc(C)c(-c3ccccc3Cl)c2n1	12.68	7.54
Cl.c1ccc(C[C@@H]2CN(c3nccc(Oc4ccc(-n5ccnc5)cc4)n3)CCN2)cc1	21.29	8.76
CCCCS(=O)(=O)Nc1ccc2cnn(C)c2c1	17.72	10.93
Cc1cccc(-c2nc(Nc3ccncn3)c3sccc3n2)n1	21.43	8.12
Cl.Cn1ccnc1CNCCS(=O)(=O)c1cccc(Nc2ccc(-c3cccc(F)c3)cn2)c1	24.8	8.19
Cc1nnc(NCc2cccc(Cl)c2)c2ccccc12	21.63	9.19
CC(C)(C)c1cc(C(=O)Nc2cccnc2)cc(C(=O)Nc2cccnc2)c1	15.23	6.88
Cc1cc(C)cc(COc2ccc3c(C)c(CCC(=O)O)c(=O)oc3c2C)c1	19.34	4.13
CCNC(=O)C(C)Nc1nc(-c2cccnc2)nc2sc(C)c(C)c12 (stereo unspecified)	4.74	10.74
CCc1ccc([C@@H]2C[C@H](C(F)(F)F)n3ncc(C(=O)NCc4ccc(OC)cc4)c3N2)cc1	5.55	-1.62
Cc1[nH]c2cc(F)cc(F)c2c(=O)c1-c1ccc(Oc2ccc(OC(F)(F)F)cc2)cc1	11.17	-0.95
COc1cc(C2=NCCN2)ccc1-c1cn(-c2cccc(C3=NCCN3)c2)nn1	19.96	14.41
CCOC(=O)c1c(NC(=O)c2c(F)c(F)c(F)c(F)c2F)sc(C(N)=O)c1C	12.42	12.47
Cc1ccc2oc(-c3cc(NC(=O)Cc4ccccc4)ccc3Cl)nc2c1	2.8	6.02
O=C(NCc1ccco1)N1CCN(Cc2ccc(Cl)s2)CC1	6.8	-3.38
Cc1ccc(C(=O)Nc2ccc(S(=O)(=O)O)c3cc(S(=O)(=O)O)cc(S(=O)(=O)O)c23)cc1NC(=O)c1cccc(NC(=O)Nc2cccc(C(=O)Nc3cc(C(=O)Nc4ccc(S(=O)(=O)O)c5cc(S(=O)(=O)O)cc(S(=O)(=O)O)c45)ccc3C)c2)c1 [SURAMIN]	23.13	7.96
Nc1nccc2ccc(-c3ccc4nccn4c3)cc12	24.43	1.05

Structure (SMILES)	Inhibition (Staphylococcus aureus) [%]	Inhibition (Escherichia coli) [%]
O=C(Nc1cccc(-c2ccc(NCCCN3CCCC3)nc2)c1)c1ccccc1	10.81	7.66
COc1nc2ccc(Br)cc2cc1[C@@H](c1ccccc1)[C@@](O)(CCN(C)C)c1cccc2ccccc12.O=C(O)C(F)(F)F	17.15	2.08
Cc1ccc2nc(C)c(-c3ccn(Cc4ccccc4)n3)n2c1	13.47	10.25
O=C(C(Cc1c[nH]c2ccccc12)NS(=O)(=O)c1ccc(Cl)cc1)N1CCCCC1 (stereo unspecified)	2.32	4.17
Cc1nc(-c2cccc(NCc3ccccc3)c2)[nH]c1C	19.75	6.38
Cc1ccccc1CN1CCC(O)(c2ccc(Cl)c(C(F)(F)F)c2)CC1	17.37	4.77
O=C(c1[nH]nc2c1CCCC2)N1CCN(Cc2ccc3c(c2)OCO3)CC1	14.51	7.99
C[C@H](C(N)=O)N1CCCC[C@H]1c1ccc(OCc2cccc(F)c2)cc1	21.57	11.68
O=C(Cn1ccnc1[N+](=O)[O-])NCc1ccccc1 [BENZNIDAZOLE]	21.81	9.92
O=C(c1ccc(NCCO)cc1)C1C[C@H]1c1ccc(Cl)cc1 (stereo partly specified)	8.07	-0.72
Clc1ccc(CCNc2cc(-c3ccccc3)nc3ncnn23)cc1	16.06	4.96
CNc1snc(C)c1C(=O)NCCOc1ccc(OC)cc1	18.31	5.8
Nc1ncc(-c2ccc(C(F)(F)F)nc2)cc1-c1ccc(C(F)(F)F)nc1	3.63	7.53
COc1ccc(-c2cnc3ccc(N4CCCC4)nn23)cc1OC	12.67	7.3
c1ccc(-c2cc(N3CCCCC3)c3ccccc3n2)nc1	9.48	7.94
CC(C)(C)n1nc(Cc2cccc3ccccc23)c2c(N)ncnc21	2.05	-5.14

— ChEMBL document CHEMBL4513149, “CO-ADD screening of MMV (CH) - MMV compounds” (2021)
